Structures are written as SMILES. The panel holds about 83,000 compounds, 20% with a hit somewhere; the sample as a whole holds those more often.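 Compound tested at a single concentration for 48 hours in 96-well plates; a percent growth value below 10 was scored as active.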 A number with no mark means an inactive call. Active and inactive are the calls of the source.

The first test relates to SF-295 CNS. In words: NCI-60 one-dose screen, 48 h (100 = growth as untreated, 0 = no growth, -100 = all killed). The following applies: 10 µM unless noted.
Turning to `COc1ccc(/C(C)=N/NS(=O)(=O)c2ccc(C)cc2)cc1OC`, the growth is 98.9%.

As for `C[C@@H]1C(=O)N(C[C@@H](Cc2ccccc2)NC(=O)OCc2ccccc2)[C@]1(Cc1ccccc1)C(=O)OCc1ccccc1`, the growth is 21.4%.

For the compound `NC(=Nc1ccc(N)cc1)C(N)=Nc1ccc(N)cc1`, the growth is 111%.

Turning to `N#Cc1c(NC(=O)c2ccccc2I)sc2c1CCCC2`, the growth was 21.1%.

For the compound `Cc1ccc(Nc2ccc(Nc3ccc(C)cc3S(=O)(=O)O)c3c2C(=O)c2ccccc2C3=O)c(S(=O)(=O)O)c1`, the growth was 101%.

For the compound `C=C1C(=O)O[C@H]2[C@H]1CC/C(Cn1cc(CNCCc3c[nH]c4ccc(Cl)cc34)nn1)=C\CC[C@@]1(C)O[C@@H]21`, the growth was 95.4%.

On to `Cn1cc(Nc2nccc(-c3ccc(N4CCCC4)c(C#N)c3)n2)cn1`, for which the growth was 71.3%.

In the case of `CSc1ncc(C)c(Nc2ccc(Cl)cc2)n1`, the growth was 96%.

As to `COc1cc(/C=C2\C=C(c3ccccc3)N(CCc3ccccc3)C2=O)cc(OC)c1OC`, the growth is 53.3%.

As to `O=c1cc(-c2ccc(OCc3ccccc3)cc2)oc2c(I)c(OCc3ccccc3)cc(OCc3ccccc3)c12`, the growth is 99%.

`CC(=O)Nc1nccs1`: the growth was 101%.

`N[C@H]1CCC[C@@H]1NCCCCN1C(=O)c2cccc3cccc(c23)C1=O`: the growth was 71.9%.

In the case of `N=C(N)c1ccc(-c2ccc(-c3ccc(Cl)cc3Cl)o2)nc1`, the growth is -62.8% (active).

In the case of `O=C1N/C(=N/O)S/C1=C/c1cn(-c2ccccc2)nc1-c1ccccc1`, the growth is 107%.

Take `C[C@@H]1CC[C@@H]2[C@@H]1[C@H](OC(=O)c1ccc3ccccc3c1)[C@]1(C3CCCCC3)C[C@@H](OC(=O)CO)[C@@]2(C)O1`: the growth was 68.2%.

For the compound `CN(C)c1ccc(C#Cc2c(F)cccc2Cl)cc1`, the growth was 76.5%.

As to `CCCN1CCN(c2ccc3nc(-c4ccc5nc(-c6cc(OC)c(OC)c(OC)c6)[nH]c5c4)[nH]c3c2)CC1`, the growth is 65.9%.

For the compound `O=C(NCCOCCOCCOCCNC(=O)c1cc2c(o1)C(=O)c1ccccc1C2=O)NC12CC3CC(CC(C3)C1)C2`, the growth was -91.9% (active).

With `COc1cc2c(cc1OC)-c1ccc3cc4c(cc3c1N(CCN(C)C)C2)OCO4`, the growth is -6.18% (active).

Regarding `O=C(NC(=S)Nc1ccc(-c2nc3ccccc3[nH]2)cc1)c1ccc2ccccc2c1`, the growth is 19.7%.

`CC[C@@H](C[C@H](CCO)c1ccccc1)c1cc2ccccc2o1`: the growth is 99.5%.

`NC(N)=N/N=C/c1ccc(Br)cc1`: the growth was 48.3%.

For the compound `CN(C)CCOC(=O)Nc1ccc(Cl)cc1`, the growth was 103%.

In the case of `O=C(/C=C/C12c3ccccc3C(c3ccccc31)C1C(=O)N(c3ccc(Cl)cc3)C(=O)C12)c1ccccn1` (stereo not drawn), the growth was -9.27% (active).

In the case of `OC(c1cccc(OCc2ccccc2)c1)c1nnc(-c2ccccc2)o1` (stereo not drawn), the growth is 64%.

Regarding `O=C1N(c2ccccc2)C(=S)N[C@]12[C@H](c1ccccc1)C1CCCN1[C@]21C(=O)NC2C=CC(Cl)=C[C@H]21` (stereo partly drawn), the growth is 103%.

Turning to `COC(=O)/C(=C\c1ccc(OC)cc1)C(=O)N1c2ccccc2Sc2ccccc21`, the growth is 38.8%.

As for `Cc1ccc(S(=O)(=O)Nc2sccc2-c2nc(-c3ccccc3)no2)cc1`, the growth was 99.3%.

Turning to `CCNCCNc1cc(-c2ccc(C(F)(F)F)cc2)c(C#N)c2nc3cc(Cl)c(Cl)cc3n12`, the growth is -91.2% (active).

Turning to `COc1ccc(/C=C(\C#N)n2nnc3ccccc32)cc1`, the growth is -3.98% (active).

Take `CC(C)n1nc(C#Cc2cccc3cc(-c4cccc(C(F)(F)F)c4)ncc23)c2c(N)ncnc21`: the growth was 91%.

`COC(=O)CNC(=O)C(=O)c1c(O)c(O)c(C(C)C)c2cc(C)c(-c3c(C)cc4c(C(C)C)c(O)c(O)c(C(=O)C(=O)NCC(=O)OC)c4c3O)c(O)c12`: the growth is 1.96% (active).

Turning to `NC(=O)c1c(NC(=O)c2ccc(C(F)(F)F)cc2Cl)sc2c1CCC(=O)C2`, the growth is -27.2% (active).

As for `C[C@@H](C[C@H](CCOCc1cccnc1)c1ccccc1)c1cc2ccccc2o1`, the growth was 97.6%.

For the compound `CCn1c(Sc2nnc(Nc3ccccc3)s2)nc2c1c(=O)n(C)c(=O)n2C`, the growth is 91.9%.

`Cc1cc(Cl)nc(N(CCCNc2ccnc3cc(Cl)ccc23)Cc2ccccn2)n1`: the growth was 38.9%.

Turning to `OC(CBr)c1ccnc2ccccc12` (stereo not drawn), the growth was 96.6%.

`COc1cc(C2C=C(c3cccc(NC(C)=O)c3)Nc3ncnn32)cc(OC)c1OC` (stereo not drawn): the growth is -58% (active).

Turning to `CCCCOC(=O)c1ccc(NC(=O)C(C)N2CCOCC2)cc1` (stereo not drawn), the growth is 101%.

In another test the test system is SF-539 CNS. The test is described as above. The settings on record: 10 µM unless noted.
With `COc1ccc(/C(C)=N/NS(=O)(=O)c2ccc(C)cc2)cc1OC`, the growth was 103%.

Consider `C[C@@H]1C(=O)N(C[C@@H](Cc2ccccc2)NC(=O)OCc2ccccc2)[C@]1(Cc1ccccc1)C(=O)OCc1ccccc1`, for which the growth was 59.6%.

Consider `NC(=Nc1ccc(N)cc1)C(N)=Nc1ccc(N)cc1`, for which the growth is 96.9%.

Take `N#Cc1c(NC(=O)c2ccccc2I)sc2c1CCCC2`: the growth is 22.9%.

As for `Cc1ccc(Nc2ccc(Nc3ccc(C)cc3S(=O)(=O)O)c3c2C(=O)c2ccccc2C3=O)c(S(=O)(=O)O)c1`, the growth is 102%.

With `C=C1C(=O)O[C@H]2[C@H]1CC/C(Cn1cc(CNCCc3c[nH]c4ccc(Cl)cc34)nn1)=C\CC[C@@]1(C)O[C@@H]21`, the growth is 53.6%.

`Cn1cc(Nc2nccc(-c3ccc(N4CCCC4)c(C#N)c3)n2)cn1`: the growth is 43.8%.

In the case of `CSc1ncc(C)c(Nc2ccc(Cl)cc2)n1`, the growth is 118%.

With `COc1cc(/C=C2\C=C(c3ccccc3)N(CCc3ccccc3)C2=O)cc(OC)c1OC`, the growth was -17.2% (active).

For `O=c1cc(-c2ccc(OCc3ccccc3)cc2)oc2c(I)c(OCc3ccccc3)cc(OCc3ccccc3)c12`, the growth was 100%.

With `CC(=O)Nc1nccs1`, the growth is 97%.

On to `N[C@H]1CCC[C@@H]1NCCCCN1C(=O)c2cccc3cccc(c23)C1=O`, for which the growth is 29.7%.

For `N=C(N)c1ccc(-c2ccc(-c3ccc(Cl)cc3Cl)o2)nc1`, the growth is 42.6%.

Take `O=C1N/C(=N/O)S/C1=C/c1cn(-c2ccccc2)nc1-c1ccccc1`: the growth is 110%.

Regarding `C[C@@H]1CC[C@@H]2[C@@H]1[C@H](OC(=O)c1ccc3ccccc3c1)[C@]1(C3CCCCC3)C[C@@H](OC(=O)CO)[C@@]2(C)O1`, the growth was 90.2%.

Take `CN(C)c1ccc(C#Cc2c(F)cccc2Cl)cc1`: the growth was 94.6%.

On to `CCCN1CCN(c2ccc3nc(-c4ccc5nc(-c6cc(OC)c(OC)c(OC)c6)[nH]c5c4)[nH]c3c2)CC1`, for which the growth is 59.6%.

For the compound `O=C(NCCOCCOCCOCCNC(=O)c1cc2c(o1)C(=O)c1ccccc1C2=O)NC12CC3CC(CC(C3)C1)C2`, the growth was -63.5% (active).

For `COc1cc2c(cc1OC)-c1ccc3cc4c(cc3c1N(CCN(C)C)C2)OCO4`, the growth was -7.83% (active).

Regarding `O=C(NC(=S)Nc1ccc(-c2nc3ccccc3[nH]2)cc1)c1ccc2ccccc2c1`, the growth was -30.8% (active).

Regarding `CC[C@@H](C[C@H](CCO)c1ccccc1)c1cc2ccccc2o1`, the growth is 104%.

Regarding `NC(N)=N/N=C/c1ccc(Br)cc1`, the growth was 62.2%.

Take `CN(C)CCOC(=O)Nc1ccc(Cl)cc1`: the growth was 102%.

On to `O=C(/C=C/C12c3ccccc3C(c3ccccc31)C1C(=O)N(c3ccc(Cl)cc3)C(=O)C12)c1ccccn1` (stereo not drawn), for which the growth was -52.7% (active).

Consider `OC(c1cccc(OCc2ccccc2)c1)c1nnc(-c2ccccc2)o1` (stereo not drawn), for which the growth is 93.1%.

On to `O=C1N(c2ccccc2)C(=S)N[C@]12[C@H](c1ccccc1)C1CCCN1[C@]21C(=O)NC2C=CC(Cl)=C[C@H]21` (stereo partly drawn), for which the growth is 103%.

For `COC(=O)/C(=C\c1ccc(OC)cc1)C(=O)N1c2ccccc2Sc2ccccc21`, the growth was 42.1%.

For the compound `Cc1ccc(S(=O)(=O)Nc2sccc2-c2nc(-c3ccccc3)no2)cc1`, the growth was 95%.

As for `CCNCCNc1cc(-c2ccc(C(F)(F)F)cc2)c(C#N)c2nc3cc(Cl)c(Cl)cc3n12`, the growth was -92.9% (active).

For the compound `COc1ccc(/C=C(\C#N)n2nnc3ccccc32)cc1`, the growth was -46.4% (active).

For `CC(C)n1nc(C#Cc2cccc3cc(-c4cccc(C(F)(F)F)c4)ncc23)c2c(N)ncnc21`, the growth was 54.4%.

Take `COC(=O)CNC(=O)C(=O)c1c(O)c(O)c(C(C)C)c2cc(C)c(-c3c(C)cc4c(C(C)C)c(O)c(O)c(C(=O)C(=O)NCC(=O)OC)c4c3O)c(O)c12`: the growth is 18.9%.

As for `NC(=O)c1c(NC(=O)c2ccc(C(F)(F)F)cc2Cl)sc2c1CCC(=O)C2`, the growth is -84.8% (active).

In the case of `C[C@@H](C[C@H](CCOCc1cccnc1)c1ccccc1)c1cc2ccccc2o1`, the growth was 98.8%.

Consider `CCn1c(Sc2nnc(Nc3ccccc3)s2)nc2c1c(=O)n(C)c(=O)n2C`, for which the growth is 96.2%.

Regarding `Cc1cc(Cl)nc(N(CCCNc2ccnc3cc(Cl)ccc23)Cc2ccccn2)n1`, the growth was 38.9%.

Turning to `OC(CBr)c1ccnc2ccccc12` (stereo not drawn), the growth was 102%.

Take `COc1cc(C2C=C(c3cccc(NC(C)=O)c3)Nc3ncnn32)cc(OC)c1OC` (stereo not drawn): the growth was -5.24% (active).

With `CCCCOC(=O)c1ccc(NC(=O)C(C)N2CCOCC2)cc1` (stereo not drawn), the growth is 102%.

(Values after PubChem BioAssay (NCI).)
